Several values for one entry are separate records, joined by “and”; a condition that tells them apart may be missing. Equal values may be shown once. Records with an inconclusive call do not appear. Where a call stands in place of a potency, no number is given. Activity calls are given as the source filed them. Calls follow the shape of the full dose curve.
Legend:
[1] = Primary qHTS for Huh7 cytotoxicity: counterscreen for inhibitors of MERS-S pseudotyped particle cell entry (AID 1479147)
[2] = Primary qHTS for inhibitors of MERS-S pseudo-typed particle cell entry (AID 1479149); also: nearly all actives have a fitted effect of over 60% in size
[3] = Primary qHTS for Vero E6 cytotoxicity: counterscreen for inhibitors of SARS-S pseudo-typed particle cell entry (AID 1479150)
[4] = Cytotoxicity counterscreen for inhibitors of SARS-CoV-2 cell entry (AID 1645845); also: nearly all actives have a fitted effect of over 50% in size
Procedure, shortened: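 ATP-content luminescence (ATPLite 1step, 15 min RT) read after 48 h compound exposure of Expi293F cells stably expressing human ACE2; normalized to cells-only wells and media-only wells.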

[5] = Primary qHTS to identify inhibitors of SARS-CoV-2 cell entry (AID 1645846); settings: activity change, negative = inhibition: at 57.1 µM (top of the series) unless noted; also: nearly all actives have a fitted effect of over 45% in size
Procedure, shortened: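 Inhibition of spike-mediated entry was scored in human ACE2-transfected Expi293F cells. Particles were MLV-pseudotyped with Wuhan-Hu-1 S carrying a 19-aa C-terminal deletion; signal was luciferase after two days, scaled between spike PP and fusion-protein-free PP.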

Compound	Potency [1]	Potency [2]	Potency [3]	Potency [4]	activity change, negative = inhibition [5]	Potency [5]
CCOC(=O)[C@H](CCc1ccccc1)N[C@@H](C)C(=O)N1Cc2ccccc2C[C@H]1C(=O)O	inactive	inactive	inactive	inactive	3.61%	
CC[N+](C)(C)c1cccc(O)c1	inactive	inactive	inactive	inactive		inactive
O=C(O)CCNC(=O)c1ccc(N=Nc2ccc(O)c(C(=O)O)c2)cc1	inactive	inactive	inactive	inactive		inactive
CC12CC3CC(C)(C1)CC(N)(C3)C2	inactive	inactive	inactive	inactive	-26.3%	inactive
CCCCS(=O)(=O)N[C@@H](Cc1ccc(OCCCCC2CCNCC2)cc1)C(=O)O	inactive	inactive	inactive	inactive		inactive
COC(=O)[C@@H]1CC2=CC(=O)CC[C@]2(C)[C@@]23O[C@@H]2C[C@@]2(C)[C@@H](CC[C@@]24CCC(=O)O4)[C@H]13	inactive	inactive	inactive	inactive	-17.3%	inactive
CCCN(CCC)CCc1cccc2c1CC(=O)N2	inactive	inactive	inactive	inactive		inactive
C[C@](N)(Cc1ccc(O)c(O)c1)C(=O)O	inactive	inactive	inactive	inactive	-1.67%	inactive
Cc1cn([C@H]2C=C[C@@H](CO)O2)c(=O)[nH]c1=O	inactive	inactive	inactive	inactive	-21.1%	
COCCCOc1cc(C[C@@H](C[C@H](N)[C@@H](O)C[C@H](C(=O)NCC(C)(C)C(N)=O)C(C)C)C(C)C)ccc1OC	inactive	inactive	inactive	inactive	-3.02%	inactive
CCOC(=O)c1ncn2c1CN(C)C(=O)c1cc(F)ccc1-2	inactive	inactive	inactive	inactive	-12.9%	inactive
Cc1ccccc1N1C(=O)c2cc(S(N)(=O)=O)c(Cl)cc2NC1C (configuration not stated)	inactive	inactive	inactive	inactive	-97.4%	inactive
CCCN[C@H]1CCc2nc(N)sc2C1	inactive	inactive	inactive	inactive	-3.81%	inactive
CC(c1cc2ccccc2s1)N(O)C(N)=O (configuration not stated)	inactive	inactive	inactive	inactive	4.54% and -93%	

— PubChem BioAssay (NCATS)
